From ChEMBL document CHEMBL1157539, “Thousands of chemical starting points for antimalarial lead identification” (Nature, 2010)

Legend:
Format in all cases: functional
Plasmodium falciparum [1] = assay: GSK_TCMDC: Inhibition of Plasmodium falciparum 3D7 in whole red blood cells, using parasite LDH activity as an index of growth. Test compounds present at 2uM
Plasmodium falciparum [2] = assay: GSK_TCMDC: Inhibition of Plasmodium falciparum Dd2 in whole red blood cells, using parasite LDH activity as an index of growth. Test compounds present at 2uM
HepG2 = assay: GSK_TCMDC: Percent inhibition of human HepG2 cell line. Test compounds present at 10uM.

| Compound | Inhibition (Plasmodium falciparum [1]) | Inhibition (Plasmodium falciparum [2]) | Inhibition (HepG2) |
| --- | --- | --- | --- |
| Cc1ccccc1C1CCN(C2CCC(NC(=O)c3ccc(-c4cccs4)s3)CC2)CC1 (stereo not given) | 100% | 54% | 58% |
| O=C(/C=C/c1cc([N+](=O)[O-])ccc1Cl)N1CCC(CCN2CCC(c3c[nH]c4ccccc34)CC2)CC1 | 92% | 26% | 25% |
| O=C(NCc1ccc(Cl)c(Cl)c1)c1ccc(C2CCCN(Cc3ccc4[nH]cnc4c3)C2)cc1 (stereo not given) | 100% | 83% | 9% |
| COc1ccc(-c2cnc(N)c(-c3ccc(O)c(OC)c3)c2)cn1 | 97% | 98% | 23% |
| CC(C)COc1ccc(Cl)cc1Cc1ccc(-c2nc3c(F)cccc3[nH]2)o1 | 98% | 47% | 15% |
| O=C(NCc1cccs1)[C@H](Cc1ccccc1)Nc1ccnc(NCCc2ccccc2)n1.O=C(O)C(F)(F)F | 85% | 59% | 0% |
| COc1ccc(CNCc2ccccc2)cc1-c1cccc(S(=O)(=O)NCCN2CCCC2)c1.O=C(O)C(F)(F)F | 98% | 36% | 37% |
| CCNc1cc(C(=O)N[C@@H](Cc2ccccc2)[C@H](O)CNC2CCCC2)cc(N2CCCC2=O)c1 | 98% | 98% | 8% |
| Cc1cccc2nc(-c3ccc(-c4ccc(NC(=O)C(C)CN5CCN(C)CC5)cc4)s3)[nH]c12 (stereo not given) | 100% | 99% | 17% |
| Cc1c(CNCCCNc2cc(=O)c3ccccc3[nH]2)sc(-c2ccco2)c1Br.Cl | 93% | 39% | 0% |
| COc1ccc(CN2CCC(NCc3cccc([N+](=O)[O-])c3)CC2)cc1.O=C(O)C(F)(F)F | 92% | 3% | 6% |
| O=C(Cn1c(SCc2cccc(F)c2F)cc(=O)c2ccccc21)N(CCc1c[nH]cn1)Cc1ccc(-c2ccc(C(F)(F)F)cc2)cc1 | 100% | 72% | 18% |
| CC(Sc1nc2sccc2c(=O)n1C)C(=O)Nc1ccc2c(c1)OCO2 (stereo not given) | 100% | 100% | 5% |
| CCCSc1nc2c(c(=O)n1Cc1ccco1)C1(CCCCC1)Cc1ccccc1-2 | 100% | 95% | 0% |
| NS(=O)(=O)c1cccc(Br)c1 | 98% | 0% | 0% |
| COc1ccccc1CCNc1nc(C)cc(N[C@@H](Cc2ccccc2)C(=O)NCCc2ccccc2)n1.O=C(O)C(F)(F)F | 100% | 89% | 16% |
| CC(C)(C)OC(=O)n1cc(C2CCN(CCCC34CCCc5cccc(c53)NC4=O)CC2)c2ccncc21 (stereo not given) | 92% | 0% | 20% |
| CCCCCCCCc1c(C)nc(C)c(C#N)c1O | 97% | 96% | 0% |
| Cc1ccc([S+]([O-])Cc2ccc(Cl)cc2)cc1 (stereo not given) | 98% | 5% | 8% |
| CCN(CC)CCCNc1ncc2c(-c3ccc(NC(=O)Nc4cc(C(F)(F)F)ccc4F)cc3)nn(C)c2n1.O=C(O)C(F)(F)F | 99% | 74% | 81% |

| Compound | Inhibition (Plasmodium falciparum [1]) | Inhibition (Plasmodium falciparum [2]) | Inhibition (HepG2) |
| --- | --- | --- | --- |
| Nc1nc(N)c2c(Oc3cccc4ccccc34)cccc2n1 | 96% | 10% | 42% |
| Cc1ccc(NC(=O)c2ccc3ncccc3c2)cc1OC1CCN(Cc2ccsc2)CC1.O=C(O)C(F)(F)F | 93% | 29% | 21% |
| CCN1CCN(Cc2ccc(NC(=O)c3cc4ccc5cccnc5c4[nH]3)cc2)CC1 | 100% | 97% | 0% |
| COc1cc(NC(=O)c2sc(-c3ccc(Cl)cc3)cc2NC(=O)CN2CC[C@@H](O)C2)ccc1OCCN1CCCC1 | 90% | 79% | 56% |
| COc1cccc(OC)c1OCCCOc1c(C)nc(N)nc1N.Cl | 97% | 0% | 31% |
| O=C(Nc1cccc(-c2ccc(-c3nc4cc(F)ccc4[nH]3)cc2)c1)c1ccncc1 | 100% | 96% | 52% |
| CN1CCN(C(C(=O)NCc2cc(Cl)cc(Cl)c2)c2ccc(NC(=O)Nc3ccccc3)cc2)CC1.O=C(O)C(F)(F)F (stereo not given) | 98% | 43% | 23% |
| CC(CCc1ccccc1)NCC(O)c1ccc2c(c1)S(=O)(=O)c1ccccc1N2 (stereo not given) | 95% | 4% | 17% |
| CCCc1c(C(=O)Nc2ccc3c(c2)CCN(C2CCC2)CC3)cnn1-c1ccc(Cl)cc1.O=C(O)C(F)(F)F | 92% | 12% | 64% |
| COc1cccc2c(NN=Cc3ccccc3Cl)cc(C)nc12 | 100% | 100% | 22% |
| CN1CC=C(c2csc3ccc(NC(=O)Nc4ccc(-c5ccncc5)c5ccccc45)cc23)CC1 | 93% | 99% | 20% |
| COc1ccc2ncc(C#N)c(CCN3CCC(NCc4ccc5c(n4)NC(=O)CS5)CC3)c2n1.Cl | 89% | 17% | 9% |
| Nc1cc(-c2cccc(Cl)c2)nn1-c1ccnc2cc(Cl)ccc12 | 99% | 33% | 0% |
| CCOC(=O)C1=C(C)N=c2sc(=Cc3ccccc3O)c(=O)n2C1c1ccc(OC)c2ccccc12 (stereo not given) | 97% | 38% | 0% |
| COc1ccc(OCc2ccccn2)c(C2CCN(CCCCNC(=O)c3ccc(NC(=O)c4ccc(Cl)cc4)cc3)CC2)c1.Cl | 98% | 71% | 18% |
| FC(F)(F)c1ccc2[nH]c(-c3ccc(-c4ccc(CNCCc5ccncc5)cc4)cc3)nc2c1.O=C(O)C(F)(F)F | 100% | 100% | 26% |
| COc1cc2s/c(=N\C(=O)c3cccc([N+](=O)[O-])c3)n(C)c2cc1OC | 92% | 79% | 5% |
| Cc1[nH]c(C)c(-c2ccc(-c3ccc(Cl)cc3)nc2)c(=O)c1Cl | 95% | 96% | 8% |
| CN(C)Cc1cccc(-c2ccc(NC(=O)c3ccc4c(=O)n(CC5CCCO5)cnc4c3)cc2)c1 (stereo not given) | 97% | 14% | 28% |
| C#C[C@H]1O[C@@H](n2cnc3c(Nc4cc(Br)cc(C(F)(F)F)c4)ncnc32)[C@H](O)[C@@H]1O | 94% | 56% | 21% |

| Compound | Inhibition (Plasmodium falciparum [1]) | Inhibition (Plasmodium falciparum [2]) | Inhibition (HepG2) |
| --- | --- | --- | --- |
| O=C(Nc1cccc(-c2nn3ccccc3c2-c2ccnc(Nc3cccc(N4CCCC4=O)c3)n2)c1)c1cc(F)ccc1F | 99% | 51% | 59% |
| Cl.c1ccc2c(NCCCCCCCNc3ccnc4ccccc34)ccnc2c1 | 100% | 94% | 91% |
| Cc1ccc(C2CCN(CCCCNC(=O)c3ccc(NC(=O)c4ccc(Cl)cc4)cc3)CC2)c(C)c1.Cl | 96% | 10% | 23% |
| Cc1csc(-c2ncc(OC[C@@H](N)Cc3ccccc3)cc2-c2ccc3[nH]nc(C)c3c2)c1.O=C(O)C(F)(F)F | 98% | 35% | 48% |
| COc1ccc(-c2nc(NCc3ccccc3)c3cc(OC)c(OC)cc3n2)cc1 | 100% | 100% | 15% |
| CN(C)C=Nc1ccc(OCCCCCCOc2ccc(N=CN(C)C)cc2)cc1.Cc1ccc(S(=O)(=O)O)cc1 | 100% | 94% | 26% |
| Cc1cc(N[C@@H](CC(C)C)C(=O)Nc2ccccc2)nc(NCCc2ccccc2)n1.O=C(O)C(F)(F)F | 100% | 87% | 0% |
| COc1cccc(CC(=O)NC2CCN(c3ccnc4cc(Cl)ccc34)C2)c1.O=C(O)C(F)(F)F (stereo not given) | 100% | 85% | 9% |
| O=C(O)C(F)(F)F.OCC1CCN(Cc2ccc(-c3ccc(-c4nc5cc(C(F)(F)F)ccc5[nH]4)s3)cc2)CC1 | 100% | 90% | 35% |
| O=C(Nc1ccccc1)c1nn(CCCN2CCC(N3CCCC3)CC2)cc1-c1ccc(Cl)c(Cl)c1 | 100% | 98% | 31% |
| O=C(O)C[C@H](NC(=O)CCCNC(=O)c1cccc(-c2ccc(Cl)c(Cl)c2)c1)C(=O)O | 91% | 0% | 5% |
| COc1cccc2c(N/N=C/c3ccc([N+](=O)[O-])cc3)ccnc12 | 92% | 16% | 25% |
| CS(=O)(=O)O.Nc1nc(NCC2CCC(CNS(=O)(=O)c3cccc4ccccc34)CC2)nc2ccccc12 (stereo not given) | 97% | 42% | 9% |
| COc1ccc(N2CCN(C(CNC(=O)C3CCCCC3)c3ccc4c(c3)OCO4)CC2)cc1 (stereo not given) | 92% | 83% | 1% |
| CON=Cc1ccn(-c2ccc(O)c3c2C[C@H]2C[C@H]4[C@H](N(C)C)C(O)=C(C(N)=O)C(=O)[C@@]4(O)C(O)=C2C3=O)c1.O=S(=O)(O)O | 96% | 70% | 3% |
| Br.Oc1ccc(CCNCCCCCCNCCCc2ccc(Cl)cc2)cc1O | 87% | 3% | 13% |
| Cc1nc(-c2cccc(NCc3ccccc3)c2)[nH]c1C.Cl | 100% | 48% | 16% |
| Clc1ccc(-c2ccc(C=NNc3nc(=Nc4ccccc4)[nH]c(=Nc4ccccc4)[nH]3)o2)cc1Cl | 97% | 75% | 1% |
| CN(C)c1ccc(CN2CCCCC(NC(=O)c3cc(-c4ccccc4Cl)cs3)C2)cc1.O=C(O)C(F)(F)F (stereo not given) | 91% | 14% | 10% |
| COc1cccc2cc(C(=O)N[C@@H](CC(C)C)C(=O)N[C@H](/C=N/N(C)C(=O)OC(C)(C)C)CC(=O)OC(C)(C)C)oc12 | 87% | 67% | 5% |
